According to ChEMBL document CHEMBL3988442, “University of Dundee, Small-Polar-MMV Screening Library” (2021):
In all, about 48,000 compounds went through this assay and about 13,000 (27%) showed an effect of 50% or more. The list shows a part of the results.

The molecules below were run on Wolbachia pipientis (assay: Anti-Wolbachia Cell-Based Screen). Settings: 5 µM.
Format: functional
Design: scale not given: in the data most compounds retested in dose-response had high values

Structure (SMILES)	Percent Effect
CCC1CCCN(CC(=O)Nc2oc(C)c3c(C)n[nH]c(=O)c23)C1 (stereo not drawn)	7.246%
CN1C(=O)C2(CCN(C(=O)c3cccnc3)CC2)c2cccc(F)c21	5.447%
COc1ccccc1CN(Cc1cccnc1)Cc1nccs1	-55.96%
Cc1cc2cc(CNC(=O)c3cnn4c3OCCC4)ccc2[nH]1	3.624%
CC(C)c1noc(CCCC(=O)NC(C)c2nnc3n2CCC3)n1 (stereo not drawn)	-3.557%
O=C(NCC(=O)N1CCCc2ccccc21)c1c(O)cc(F)cc1F	103.6%
Cn1c(=O)c2cc(C(=O)NCc3ccccn3)ccc2n(C)c1=O	80.97%
Cc1cc(C)c(CNC(=O)N(C)CC2CCCCO2)c(=O)[nH]1 (stereo not drawn)	-5.607%
CCn1cc(CNC(C)c2noc(-c3ccc(Cl)cc3)n2)cn1 (stereo not drawn)	5.108%
Cc1nc2ccc(C(=O)N3CCC(COc4ccccn4)CC3)cc2[nH]1	160.4%
CN(C)c1ccccc1C(=O)N1CCCC(c2ccc(C(=O)O)cc2)C1 (stereo not drawn)	127.7%
CN(C)C(=O)N1CC[C@H]2[C@H]1CCN2c1nncs1.O=C(O)C(F)(F)F	-1.539%
Cc1noc(C)c1CN1CCc2ncc(CN(C)C)n2CC1.O=C(O)C(F)(F)F.O=C(O)C(F)(F)F	-8.609%
Cc1ccc(Cl)c(C(C(=O)O)N(C)Cc2cnn(C)c2)c1 (stereo not drawn)	-5.56%
COCC(=O)N1CCC2(CC(=O)N(c3cccc(F)c3)C2)C1 (stereo not drawn)	-16.31%
Cc1c(C(=O)N2CCC3(CCC(=O)N(CCN(C)C)C3)CC2)ccn1C	2.177%
Cc1cnn(CC2CCCCN2C(=O)CN(C)C2CC2)c1 (stereo not drawn)	4.023%
CCCSCC(=O)NS(=O)(=O)c1ccc2c(c1)OCCO2	-7.969%
Cc1ccc(C2CCCN2Cc2nc(-c3ccco3)no2)cc1 (stereo not drawn)	6.26%
CCC(CO)N(Cc1ccc(F)cc1)Cc1c(C)nn(C)c1Cl (stereo not drawn)	108.6%
CCC(CNC(=O)Cn1ccnc1)Oc1cccc(F)c1 (stereo not drawn)	0.7752%

Structure (SMILES)	Percent Effect
Cn1c(Cn2ccnc2)nnc1C1CCN(C(=O)c2cccnc2)CC1	92.17%
COc1ccccc1CCC(=O)N1C[C@H](c2ccccc2)[C@@H](N)C1	-7.051%
CCn1cc(C(=O)NC2CCN(S(C)(=O)=O)CC2)c2ccccc21	-0.7206%
O=C1Nc2ccccc2CNC12CCN(CC1CC1)CC2	106.1%
CCc1ccc(CN2CCC3(CC2)CNC(=O)CO3)o1.O=C(O)C(F)(F)F	-11.34%
c1cnc2[nH]c(C3CCCC3)c(CN3CCCCC3)c2c1	61.56%
Nc1nc2c(c(NCc3ccc(C(=O)N4CCCC4)cc3)n1)CCCC2	-8.867%
CC(C)n1ccnc1C1CCCN(c2ccnc3ccccc23)C1 (stereo not drawn)	-21.91%
CC(C)(C)NC(=O)CNC(=O)c1cccnc1Oc1cccnc1	-29.24%
O=C(Cc1ccccc1)N1CCn2cc(Cn3cncn3)nc2C1	14.97%
O=C1OC2(CCNCC2)CN1CC(=O)N1CCCC1c1nccs1 (stereo not drawn)	1.843%
CC(C)C(NC(=O)NCCNc1ccccn1)c1cccs1 (stereo not drawn)	-3.383%
CC(=O)N(Cc1noc(C2CC2)n1)C1CCN(Cc2ccccc2)C1 (stereo not drawn)	96.7%
CSc1cccc(CNC(=O)C2CC(=O)N(C3CC3)C2)c1 (stereo not drawn)	-14.89%
Cc1cccc2c1nc(COCC(=O)O)n2-c1ccc(N)nc1	-5.94%
CC(C)c1ccc(CS(=O)(=O)CC(=O)NCc2ccccc2F)cc1	-59.22%
CN(CCCc1cnn(C)c1)C(=O)C1CCN(C(=O)C2CCC2)CC1	14.43%
Cc1csc(NC(=O)CN(C)CC2CCCN2c2cccnn2)n1 (stereo not drawn)	8.253%
O=C(c1ccc2nccn2c1)N(CCO)Cc1ccccc1F	-19.18%
Cn1cc(C(=O)N2CCCC2c2ccc3c(c2)OCCO3)ccc1=O (stereo not drawn)	14.96%
O=C(O)c1c[nH]c2cc(NS(=O)(=O)c3cc(F)ccc3Cl)ccc12	93.61%

Structure (SMILES)	Percent Effect
CC(=O)NC1CCN(c2nc(N(C)C)nc3c2CCCC3)CC1	10.24%
COCc1noc(-c2ccc(N3CCCCC3CO)nc2)n1 (stereo not drawn)	-1.816%
COc1cccc(OCC2CCCN(c3cc(C(N)=O)ccn3)C2)c1 (stereo not drawn)	12.14%
CC(C)CC(NS(C)(=O)=O)C(=O)N(C)Cc1nnc2n1CCC2 (stereo not drawn)	-5.124%
N#Cc1cccnc1OC1CCN(C(=O)NCc2ccccc2)CC1	7.798%
CCCN(C)C(=O)Nc1ccc(C(=O)NCCC(=O)OC)cc1	0.9295%
CC(C)(C)C(Cn1cccn1)NC(=O)c1ccco1 (stereo not drawn)	126.5%
O=C(CCn1cncn1)NCC(c1ccco1)N1CCCC1 (stereo not drawn)	144.5%
Cl.OC1CCN(Cc2c(C3CCCNC3)[nH]c3ncccc23)CC1 (stereo not drawn)	-8.296%
CC(C)CC(=O)NCCn1nc(C2CCNC2)c2cccnc21.Cl (stereo not drawn)	97.32%
Cc1cnn(CC2CCCN2C(=O)c2ccccc2-n2cccn2)c1 (stereo not drawn)	86.06%
Cc1nc(CN2CCCC(Cn3cncn3)C2)no1 (stereo not drawn)	79.74%
COc1cccc(OC2CN(C(=O)C3CCCN(C(=O)N(C)C)C3)C2)c1 (stereo not drawn)	-3.604%
CC(C)c1nn(C)c(N2CCOCC2)c1CNCC(=O)N(C)C	-5.66%
Cc1cc(N2CCCC2Cn2nc(C)cc2C)n2ncnc2n1 (stereo not drawn)	10.49%
O=C(O)C(F)(F)F.O=C(O)C(F)(F)F.c1cnc(N2C[C@H]3CCN(CCN4CCCC4)C[C@H]3C2)cn1	87.36%
CNC(=O)[C@@H]1COC[C@H]2CN(C(=O)c3ccc(OC)cc3)C[C@H]21	-23.66%
Cc1cc(C)n(CCN(C)c2ccc(-c3nc(C4CC4)no3)cn2)n1	-7.447%
Cc1cc(C)c(CNC(=O)N2CCC(N3CCNC3=O)CC2)c(=O)[nH]1	-7.993%
CC(Nc1nc2c(cnn2C)c(=O)[nH]1)c1ccc2c(c1)CCCC2 (stereo not drawn)	4.227%
CC(C)c1nc(CN2CCCN(c3nccs3)CC2)no1	89.07%
